About 83,000 compounds went through this panel and 20% of them were active in at least one assay; those are over-represented in the sample as a whole.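 Treatment: one concentration, 48 hours, 96-well format. Scoring: percent growth, with anything below 10 considered active.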 Unmarked numbers belong to inactive results. The source made the active and inactive calls.
What was measured:
Assay in all cases: NCI-60 one-dose screen, 48 h (100 = growth as untreated, 0 = no growth, -100 = all killed)
HCT-15 colon = conditions: 10 µM unless noted
SNB-75 CNS = conditions: 10 µM unless noted
SNB-19 CNS = conditions: 10 µM unless noted
U251 CNS = conditions: 10 µM unless noted
PC-3 prostate = conditions: 10 µM unless noted
SK-MEL-5 melanoma = conditions: 10 µM unless noted
UACC-62 melanoma = conditions: 10 µM unless noted
LOX IMVI melanoma = conditions: 10 µM unless noted
SK-MEL-28 melanoma = conditions: 10 µM unless noted
SK-MEL-2 melanoma = conditions: 10 µM unless noted
EKVX NSCLC = conditions: 10 µM unless noted
SN12C renal = conditions: 10 µM unless noted
UO-31 renal = conditions: 10 µM unless noted
TK-10 renal = conditions: 10 µM unless noted
ACHN renal = conditions: 10 µM unless noted
A498 renal = conditions: 10 µM unless noted
CCRF-CEM leukemia = conditions: 10 µM unless noted
MOLT-4 leukemia = conditions: 10 µM unless noted
CAKI-1 renal = conditions: 10 µM

Row | SMILES | growth (HCT-15 colon) | growth (SNB-75 CNS) | growth (SNB-19 CNS) [%] | growth (U251 CNS) [%] | growth (PC-3 prostate) [%] | growth (SK-MEL-5 melanoma) | growth (UACC-62 melanoma) | growth (LOX IMVI melanoma) | growth (SK-MEL-28 melanoma) | growth (SK-MEL-2 melanoma) | growth (EKVX NSCLC) [%] | growth (SN12C renal) [%] | growth (UO-31 renal) | growth (TK-10 renal) | growth (ACHN renal) | growth (A498 renal) | growth (CCRF-CEM leukemia) | growth (MOLT-4 leukemia) | growth (CAKI-1 renal) [%]
1 | Clc1ccc2c(c1)nnn1c3ncccc3c(Br)c21 | 101% | -3.76% (active) | 89 | 59.4 | 78.6 | 77.3% | 58.3% | 77.5% | 109% | 93% | 29.2 | 91.9 | 58.9% | 78.8% | 78.4% | 70.5% | 86.4% | 115% | –
2 | [2H]c1nc(Nc2ncc(F)c(-c3cc(F)c4nc(C)n(C(C)C)c4c3)n2)c([2H])c([2H])c1CN1CCN(CC)CC1 | 33.2% | 26.5% | 61.8 | 46.1 | 47.8 | 27.5% | 62.5% | 37% | 60.5% | 70.5% | 55 | 47.8 | 23.1% | 35.1% | – | 44.2% | 27.2% | 15.4% | –
3 | O=C1CCC(=O)N1C1CCCCC1 | 112% | 88.5% | 99.9 | 107 | 99.8 | 96.8% | 97.7% | 98.4% | 108% | 103% | 98.4 | 100 | 84.3% | 105% | – | 97.1% | 108% | 95.7% | –
4 | CN(C)CCNc1nc2ccccc2c2c(=O)c3ccccc3sc12 | 8.83% (active) | 30.6% | 47.6 | 17.8 | 21 | -83.1% (active) | -33% (active) | -91.6% (active) | -25.3% (active) | -11% (active) | 30.7 | 32.1 | 12.6% | – | 7.03% (active) | -2.07% (active) | 6.74% (active) | -4.55% (active) | –
5 | O=C(NCCNc1nccc(-c2c(-c3cccc(O)c3)nc3sccn23)n1)c1ccccc1 | 88.4% | 54.4% | 91.1 | 61.9 | 68.5 | 40.2% | – | 23.2% | 37.8% | 45.5% | 94.2 | 66.4 | 87.7% | – | 60.5% | 48% | 47.3% | 67.1% | 87.9
6 | COc1ccccc1NC(=O)COc1ccc(/C=C2/Oc3cc4occc4c(OC)c3C2=O)cc1OC | 104% | 114% | 105 | 102 | 92.2 | 86.3% | 91.6% | 98.8% | 111% | 108% | 99.2 | 104 | 99.9% | 119% | – | 99% | 69.9% | 83.4% | –
7 | C=C1C(=O)O[C@H]2[C@H]1CC/C(COC(=O)OC/C1=C/CC[C@@]3(C)O[C@H]3[C@H]3OC(=O)[C@@H](CN(C)C)[C@@H]3CC1)=C\CC[C@@]1(C)O[C@@H]21 | 1.8% (active) | 91% | 80.3 | 60.6 | 72.7 | 46.9% | -28.1% (active) | -72.3% (active) | -18.3% (active) | 27.4% | 48.8 | 10.7 | -16.2% (active) | -42.7% (active) | – | 58.5% | -13.3% (active) | -30.9% (active) | –
8 | Cc1ccc2c(C3C(C#N)=C(N)Oc4cc5ccccc5cc43)cc(=O)oc2c1 (stereo not given) | 31% | 20.3% | 29.9 | 23.5 | 18.8 | 13.6% | 39.2% | 38.4% | 64.4% | 27.8% | 40 | 46.3 | 47.3% | 47.6% | 50.6% | 30.8% | 13% | 20.8% | –
9 | CCn1cc(C(=O)O)c(=O)c2cc(F)c(N3CCN(CC(=O)Nc4ccc(C(C)=O)cc4)CC3)cc21 | 104% | 87.3% | 99 | 99.6 | 96.4 | 100% | 95.9% | 96.1% | 105% | 92.8% | 103 | 98.9 | 93.6% | 89.3% | – | 95.5% | 98.7% | 97.6% | –
10 | C=C1C(=O)O[C@H]2[C@H]1CC/C(COC(=O)CCCC(=O)OC/C1=C/CC[C@@]3(C)O[C@H]3[C@H]3OC(=O)C(=C)[C@@H]3CC1)=C\CC[C@@]1(C)O[C@@H]21 | 4.33% (active) | 93.3% | 67.6 | 48 | 55.2 | 33.4% | – | -70.3% (active) | 8.77% (active) | 19.5% | 51.1 | 15.1 | 13.6% | 7.23% (active) | – | 62.6% | -11.7% (active) | – | –

— PubChem BioAssay (NCI)
